According to PubChem BioAssay (NCI):
Compounds without any hit were thinned out: in the full panel of roughly 83,000, 20% have a hit.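 In brief: 96-well plates, 48 h treatment, single concentration, percent growth endpoint.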 The source made the active and inactive calls. The calls were made as follows: active = growth percent below 10; inactive = the rest.

Key:
Test in all cases: NCI-60 one-dose screen, 48 h (100 = growth as untreated, 0 = no growth, -100 = all killed)
Conditions in all cases: 10 µM unless noted
SK-MEL-2 melanoma = test system: SK-MEL-2 melanoma
EKVX NSCLC = test system: EKVX NSCLC
SN12C renal = test system: SN12C renal
UO-31 renal = test system: UO-31 renal
TK-10 renal = test system: TK-10 renal
ACHN renal = test system: ACHN renal
CAKI-1 renal = test system: CAKI-1 renal
A498 renal = test system: A498 renal
CCRF-CEM leukemia = test system: CCRF-CEM leukemia
MOLT-4 leukemia = test system: MOLT-4 leukemia
SR leukemia = test system: SR leukemia
RPMI-8226 leukemia = test system: RPMI-8226 leukemia
OVCAR-8 ovarian = test system: OVCAR-8 ovarian
OVCAR-5 ovarian = test system: OVCAR-5 ovarian
OVCAR-4 ovarian = test system: OVCAR-4 ovarian
SK-OV-3 ovarian = test system: SK-OV-3 ovarian
IGROV1 ovarian = test system: IGROV1 ovarian
OVCAR-3 ovarian = test system: OVCAR-3 ovarian
HS 578T breast = test system: HS 578T breast
NCI/ADR-RES ovarian = test system: NCI/ADR-RES ovarian

Measured: growth

C=CC(=O)OC1CCC(C(C)(C)CC)CC1 (stereo not given)
inactive: SK-MEL-2 melanoma 108% | EKVX NSCLC 117% | SN12C renal 103% | UO-31 renal 83.9% | TK-10 renal 101% | ACHN renal 110% | CAKI-1 renal 115% | A498 renal 87.2% | CCRF-CEM leukemia 106% | MOLT-4 leukemia 107% | SR leukemia 98.9% | RPMI-8226 leukemia 103% | OVCAR-8 ovarian 107% | OVCAR-5 ovarian 103% | OVCAR-4 ovarian 105% | SK-OV-3 ovarian 111% | IGROV1 ovarian 117% | OVCAR-3 ovarian 109% | HS 578T breast 101% | NCI/ADR-RES ovarian 105%

CC(=O)N(CCCCCCN(C(C)=O)C(C)=O)C(C)=O
inactive: SK-MEL-2 melanoma 117% [100 µM] | EKVX NSCLC 106% [100 µM] | SN12C renal 103% [100 µM] | UO-31 renal 98.1% [100 µM] | TK-10 renal 116% [100 µM] | ACHN renal 104% [100 µM] | CAKI-1 renal 98.7% [100 µM] | A498 renal 108% [100 µM] | CCRF-CEM leukemia 103% [100 µM] | MOLT-4 leukemia 113% [100 µM] | SR leukemia 99.6% [100 µM] | RPMI-8226 leukemia 107% [100 µM] | OVCAR-8 ovarian 107% [100 µM] | OVCAR-5 ovarian 110% [100 µM] | OVCAR-4 ovarian 101% [100 µM] | SK-OV-3 ovarian 114% [100 µM] | IGROV1 ovarian 108% [100 µM] | OVCAR-3 ovarian 113% [100 µM] | HS 578T breast 105% [100 µM] | NCI/ADR-RES ovarian 105% [100 µM]

CC(=O)NNC(=S)/N=C\C(C(=O)c1ccccc1)=C(/O)c1ccccc1
inactive: SK-MEL-2 melanoma 110% | EKVX NSCLC 99.4% | SN12C renal 107% | UO-31 renal 79.8% | TK-10 renal 130% | ACHN renal 99.5% | CAKI-1 renal 98.3% | A498 renal 105% | CCRF-CEM leukemia 102% | MOLT-4 leukemia 93% | SR leukemia 102% | RPMI-8226 leukemia 104% | OVCAR-8 ovarian 102% | OVCAR-5 ovarian 97.2% | OVCAR-4 ovarian 114% | SK-OV-3 ovarian 91.8% | IGROV1 ovarian 95% | OVCAR-3 ovarian 109% | HS 578T breast 106% | NCI/ADR-RES ovarian 99%

CCN(CC)CCOC(=O)Nc1c(C(C)C)cccc1C(C)C
inactive: SK-MEL-2 melanoma 124% | EKVX NSCLC 106% | SN12C renal 105% | UO-31 renal 83.1% | TK-10 renal 105% | ACHN renal 105% | CAKI-1 renal 88.9% | A498 renal 118% | CCRF-CEM leukemia 98.4% | MOLT-4 leukemia 105% | SR leukemia 101% | RPMI-8226 leukemia 105% | OVCAR-8 ovarian 102% | OVCAR-5 ovarian 104% | OVCAR-4 ovarian 108% | SK-OV-3 ovarian 95.7% | IGROV1 ovarian 100% | OVCAR-3 ovarian 114% | HS 578T breast 105% | NCI/ADR-RES ovarian 113%

COC(c1ccc2c(c1)OCO2)C(C)Br (stereo not given)
inactive: SK-MEL-2 melanoma 101% | EKVX NSCLC 90.3% | SN12C renal 100% | UO-31 renal 91.8% | TK-10 renal 85.8% | ACHN renal 102% | CAKI-1 renal 83.7% | A498 renal 95.6% | CCRF-CEM leukemia 93.3% | MOLT-4 leukemia 91.6% | SR leukemia 88.6% | RPMI-8226 leukemia 93.5% | OVCAR-8 ovarian 101% | OVCAR-5 ovarian 101% | OVCAR-4 ovarian 100% | SK-OV-3 ovarian 83.1% | IGROV1 ovarian 91.4% | OVCAR-3 ovarian 110% | HS 578T breast 91.2% | NCI/ADR-RES ovarian 106%

CN(CCCN(C)CCC1CCCCC1)CCC1CCCCC1
active: SR leukemia -36.3%
inactive: SK-MEL-2 melanoma 74.8% | EKVX NSCLC 61.4% | SN12C renal 53.1% | UO-31 renal 49.8% | TK-10 renal 76.1% | ACHN renal 35.4% | CAKI-1 renal 46.9% | A498 renal 84.7% | CCRF-CEM leukemia 20.9% | MOLT-4 leukemia 20.5% | RPMI-8226 leukemia 43.6% | OVCAR-8 ovarian 67.6% | OVCAR-5 ovarian 56.4% | OVCAR-4 ovarian 59.1% | SK-OV-3 ovarian 58.9% | IGROV1 ovarian 66.6% | OVCAR-3 ovarian 73.9% | HS 578T breast 51.2% | NCI/ADR-RES ovarian 62%

COc1ccc(C)cc1NC(=O)SC(C)C
inactive: SK-MEL-2 melanoma 102% [100 µM] | EKVX NSCLC 102% [100 µM] | SN12C renal 96.6% [100 µM] | UO-31 renal 82.9% [100 µM] | TK-10 renal 128% [100 µM] | ACHN renal 100% [100 µM] | CAKI-1 renal 95.5% [100 µM] | A498 renal 92.3% [100 µM] | CCRF-CEM leukemia 106% [100 µM] | MOLT-4 leukemia 106% [100 µM] | SR leukemia 95.3% [100 µM] | RPMI-8226 leukemia 99% [100 µM] | OVCAR-8 ovarian 105% [100 µM] | OVCAR-5 ovarian 102% [100 µM] | OVCAR-4 ovarian 96.7% [100 µM] | SK-OV-3 ovarian 111% [100 µM] | IGROV1 ovarian 102% [100 µM] | OVCAR-3 ovarian 116% [100 µM] | HS 578T breast 102% [100 µM] | NCI/ADR-RES ovarian 103% [100 µM]

COc1cc(OC)c2cc(C(=O)c3ccc(C#N)cc3)c(=O)oc2c1
inactive: SK-MEL-2 melanoma 103% | EKVX NSCLC 110% | SN12C renal 81.6% | UO-31 renal 84.7% | TK-10 renal 97.7% | ACHN renal 95.2% | CAKI-1 renal 84.6% | A498 renal 99.1% | CCRF-CEM leukemia 101% | MOLT-4 leukemia 103% | SR leukemia 89.8% | RPMI-8226 leukemia 103% | OVCAR-8 ovarian 97.1% | OVCAR-5 ovarian 89.9% | OVCAR-4 ovarian 96.3% | SK-OV-3 ovarian 100% | IGROV1 ovarian 104% | OVCAR-3 ovarian 107% | HS 578T breast 82.1% | NCI/ADR-RES ovarian 101%
